Laboratory results published in the supplement of paper PMC6411743.
± gives the standard deviation of the averaged measurements. Of roughly 5,400 targets only a part is listed; those with the largest changes were picked by preference.

Compound: Nc1nc2c(ncn2[C@@H]2O[C@H](COP(=O)(O)OP(=O)(O)OP(=O)(O)O)[C@@H](O)[C@H]2O)c(=O)[nH]1 [guanosine triphosphate]
Test: NP40-soluble protein abundance relative to vehicle (solubility fold change) (ratio); higher = more soluble protein in presence of GTP
Summary of the method: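 Crude Jurkat lysate, prepared by Dounce homogenisation, was exposed to eight concentrations from 0.1 to 10 mM for 10 min at room temperature and then 3 min at 37 °C. Solubilisation used 0.8% NP40 with benzonase for 60 min at 4 °C, followed by ultracentrifugation and TMT labelling of the supernatant for LC-MS/MS. After vsn normalisation of intensities, each value is the fold change against the detergent-processed vehicle within each replicate, across three independent experiments.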

Chain of UniProt Q8TEW0 (Q8TEW0 whole entry, one chain of several): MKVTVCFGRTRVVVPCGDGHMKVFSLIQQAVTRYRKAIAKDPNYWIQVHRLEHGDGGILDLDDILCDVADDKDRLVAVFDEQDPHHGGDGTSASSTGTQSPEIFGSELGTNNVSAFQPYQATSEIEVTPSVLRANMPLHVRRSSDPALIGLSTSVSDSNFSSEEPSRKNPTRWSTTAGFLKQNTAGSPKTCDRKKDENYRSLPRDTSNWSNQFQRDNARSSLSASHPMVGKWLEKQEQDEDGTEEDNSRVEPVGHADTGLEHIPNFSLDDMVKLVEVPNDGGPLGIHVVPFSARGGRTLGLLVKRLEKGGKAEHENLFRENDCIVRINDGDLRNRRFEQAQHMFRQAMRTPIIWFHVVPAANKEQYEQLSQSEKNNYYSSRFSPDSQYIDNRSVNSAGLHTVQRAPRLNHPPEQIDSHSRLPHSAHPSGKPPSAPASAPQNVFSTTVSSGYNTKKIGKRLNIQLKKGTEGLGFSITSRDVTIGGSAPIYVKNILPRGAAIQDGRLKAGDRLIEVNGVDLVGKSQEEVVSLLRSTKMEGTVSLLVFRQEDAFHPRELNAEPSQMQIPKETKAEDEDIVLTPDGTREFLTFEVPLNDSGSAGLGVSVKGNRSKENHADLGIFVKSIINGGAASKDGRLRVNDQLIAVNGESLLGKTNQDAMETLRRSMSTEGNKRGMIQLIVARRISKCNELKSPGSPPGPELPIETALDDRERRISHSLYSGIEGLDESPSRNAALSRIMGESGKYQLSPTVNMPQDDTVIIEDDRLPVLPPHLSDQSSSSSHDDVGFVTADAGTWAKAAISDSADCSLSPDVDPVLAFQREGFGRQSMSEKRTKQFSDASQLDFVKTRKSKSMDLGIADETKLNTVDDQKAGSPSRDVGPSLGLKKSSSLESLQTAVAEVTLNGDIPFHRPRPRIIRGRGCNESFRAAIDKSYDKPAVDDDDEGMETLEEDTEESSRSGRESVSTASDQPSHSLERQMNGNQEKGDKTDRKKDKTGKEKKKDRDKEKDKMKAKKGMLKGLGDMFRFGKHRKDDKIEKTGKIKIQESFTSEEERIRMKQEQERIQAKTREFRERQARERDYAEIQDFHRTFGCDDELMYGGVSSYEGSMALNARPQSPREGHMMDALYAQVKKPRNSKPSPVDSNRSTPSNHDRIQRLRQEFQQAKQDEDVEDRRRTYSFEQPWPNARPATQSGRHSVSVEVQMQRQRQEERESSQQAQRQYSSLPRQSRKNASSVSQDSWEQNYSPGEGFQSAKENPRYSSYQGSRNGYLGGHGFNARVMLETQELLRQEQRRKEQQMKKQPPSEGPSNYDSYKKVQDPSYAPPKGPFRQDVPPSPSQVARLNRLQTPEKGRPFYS
Chain of UniProt P55884 (P55884 whole entry): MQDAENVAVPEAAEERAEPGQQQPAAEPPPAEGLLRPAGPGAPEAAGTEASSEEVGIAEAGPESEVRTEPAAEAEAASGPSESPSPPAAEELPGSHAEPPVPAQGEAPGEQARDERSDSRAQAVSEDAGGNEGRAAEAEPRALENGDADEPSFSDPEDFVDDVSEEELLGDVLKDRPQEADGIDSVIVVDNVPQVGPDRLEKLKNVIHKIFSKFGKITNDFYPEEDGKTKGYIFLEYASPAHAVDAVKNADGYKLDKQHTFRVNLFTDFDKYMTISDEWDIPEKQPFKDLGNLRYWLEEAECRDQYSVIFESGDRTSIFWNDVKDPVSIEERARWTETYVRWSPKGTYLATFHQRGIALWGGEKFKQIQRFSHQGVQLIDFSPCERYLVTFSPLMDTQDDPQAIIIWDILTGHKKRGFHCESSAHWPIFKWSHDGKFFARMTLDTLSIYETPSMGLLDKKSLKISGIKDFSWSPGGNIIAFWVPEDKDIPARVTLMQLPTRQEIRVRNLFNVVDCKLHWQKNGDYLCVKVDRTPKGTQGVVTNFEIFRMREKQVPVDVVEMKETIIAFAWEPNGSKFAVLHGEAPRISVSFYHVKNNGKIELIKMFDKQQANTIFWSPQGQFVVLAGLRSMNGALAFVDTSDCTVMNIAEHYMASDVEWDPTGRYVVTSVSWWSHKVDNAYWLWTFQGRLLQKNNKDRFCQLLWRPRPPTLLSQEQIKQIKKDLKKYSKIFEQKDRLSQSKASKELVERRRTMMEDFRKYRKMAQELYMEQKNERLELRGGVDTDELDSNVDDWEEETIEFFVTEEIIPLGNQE
Chain of UniProt Q15843 (Q15843 whole entry, one chain of several): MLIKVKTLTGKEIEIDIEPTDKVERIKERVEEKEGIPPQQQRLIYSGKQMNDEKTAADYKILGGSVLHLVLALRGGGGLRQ
Chain of UniProt Q8WWI5 (Q8WWI5 whole entry): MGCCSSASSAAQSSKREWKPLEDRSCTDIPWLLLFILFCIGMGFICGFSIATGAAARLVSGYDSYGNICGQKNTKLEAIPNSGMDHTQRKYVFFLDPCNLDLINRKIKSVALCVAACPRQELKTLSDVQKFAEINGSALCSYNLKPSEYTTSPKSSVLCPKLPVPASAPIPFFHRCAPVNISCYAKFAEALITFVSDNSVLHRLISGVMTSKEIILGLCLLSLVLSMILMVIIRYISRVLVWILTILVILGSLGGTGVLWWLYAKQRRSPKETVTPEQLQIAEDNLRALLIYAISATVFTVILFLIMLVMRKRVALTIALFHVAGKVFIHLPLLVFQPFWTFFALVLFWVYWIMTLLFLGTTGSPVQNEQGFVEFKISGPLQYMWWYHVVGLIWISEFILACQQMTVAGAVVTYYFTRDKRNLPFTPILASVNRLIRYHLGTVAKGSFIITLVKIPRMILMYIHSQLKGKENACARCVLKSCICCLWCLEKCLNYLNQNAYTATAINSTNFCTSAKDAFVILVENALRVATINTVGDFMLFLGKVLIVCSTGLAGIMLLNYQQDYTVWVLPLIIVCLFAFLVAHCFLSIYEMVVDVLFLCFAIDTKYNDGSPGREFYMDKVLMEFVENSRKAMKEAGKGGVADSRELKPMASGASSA
Chain of UniProt Q8N8A6 (Q8N8A6 whole entry): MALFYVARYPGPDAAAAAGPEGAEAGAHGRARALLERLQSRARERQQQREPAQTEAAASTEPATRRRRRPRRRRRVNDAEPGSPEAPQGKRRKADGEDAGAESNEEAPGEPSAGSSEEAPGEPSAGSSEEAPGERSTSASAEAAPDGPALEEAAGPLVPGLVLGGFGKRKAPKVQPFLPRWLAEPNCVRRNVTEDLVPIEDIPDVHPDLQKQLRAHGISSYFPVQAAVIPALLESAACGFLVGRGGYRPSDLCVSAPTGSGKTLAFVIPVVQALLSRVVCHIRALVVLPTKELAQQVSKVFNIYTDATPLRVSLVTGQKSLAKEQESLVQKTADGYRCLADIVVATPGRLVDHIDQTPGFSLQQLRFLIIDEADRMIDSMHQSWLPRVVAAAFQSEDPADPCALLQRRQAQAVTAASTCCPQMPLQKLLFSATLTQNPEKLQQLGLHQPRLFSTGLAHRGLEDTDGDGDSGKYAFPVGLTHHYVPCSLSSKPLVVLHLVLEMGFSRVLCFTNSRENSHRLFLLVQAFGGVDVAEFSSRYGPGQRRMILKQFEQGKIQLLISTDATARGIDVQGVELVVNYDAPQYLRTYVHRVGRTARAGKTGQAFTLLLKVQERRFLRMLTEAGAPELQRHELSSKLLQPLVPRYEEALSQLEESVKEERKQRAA
Chain of UniProt P63151 (P63151 whole entry, one chain of several): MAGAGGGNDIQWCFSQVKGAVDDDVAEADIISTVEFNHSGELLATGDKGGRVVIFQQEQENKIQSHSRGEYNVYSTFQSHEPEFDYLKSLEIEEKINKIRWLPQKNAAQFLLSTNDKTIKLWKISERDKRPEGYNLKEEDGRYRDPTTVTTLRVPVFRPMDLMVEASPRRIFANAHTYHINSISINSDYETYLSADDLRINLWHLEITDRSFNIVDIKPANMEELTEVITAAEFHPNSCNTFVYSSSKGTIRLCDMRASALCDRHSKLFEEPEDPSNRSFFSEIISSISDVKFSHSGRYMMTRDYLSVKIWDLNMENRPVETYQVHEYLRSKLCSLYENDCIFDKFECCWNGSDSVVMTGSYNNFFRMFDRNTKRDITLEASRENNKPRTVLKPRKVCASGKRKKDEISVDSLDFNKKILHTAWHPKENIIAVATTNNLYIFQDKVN
Chain of UniProt Q8IXB1 (Q8IXB1 whole entry): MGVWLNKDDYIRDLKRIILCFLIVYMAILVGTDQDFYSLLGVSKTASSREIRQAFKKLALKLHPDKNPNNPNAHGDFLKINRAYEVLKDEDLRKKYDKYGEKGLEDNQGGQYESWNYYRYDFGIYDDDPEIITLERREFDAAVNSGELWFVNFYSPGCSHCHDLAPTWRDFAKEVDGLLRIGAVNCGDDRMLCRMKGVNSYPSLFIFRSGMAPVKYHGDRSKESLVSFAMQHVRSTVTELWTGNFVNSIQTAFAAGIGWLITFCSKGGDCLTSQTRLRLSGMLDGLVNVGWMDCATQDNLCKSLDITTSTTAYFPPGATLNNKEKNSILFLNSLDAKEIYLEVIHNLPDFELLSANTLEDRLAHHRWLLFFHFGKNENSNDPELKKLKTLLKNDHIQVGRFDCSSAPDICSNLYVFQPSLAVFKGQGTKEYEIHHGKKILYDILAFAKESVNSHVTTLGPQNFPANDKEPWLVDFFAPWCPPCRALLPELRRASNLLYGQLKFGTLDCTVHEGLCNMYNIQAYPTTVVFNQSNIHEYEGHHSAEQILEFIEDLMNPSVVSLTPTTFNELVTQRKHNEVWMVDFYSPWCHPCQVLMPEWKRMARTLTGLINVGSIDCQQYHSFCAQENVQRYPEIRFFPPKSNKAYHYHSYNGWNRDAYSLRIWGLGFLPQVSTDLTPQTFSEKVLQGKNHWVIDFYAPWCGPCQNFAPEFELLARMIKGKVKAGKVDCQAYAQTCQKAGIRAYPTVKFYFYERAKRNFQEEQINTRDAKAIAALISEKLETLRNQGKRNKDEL

Target	NP40-soluble protein abundance (concentration: 0.1mM)	NP40-soluble protein abundance (concentration: 0.5mM)	NP40-soluble protein abundance (concentration: 1mM)	NP40-soluble protein abundance (concentration: 2mM)	NP40-soluble protein abundance (concentration: 4mM)	NP40-soluble protein abundance (concentration: 6mM)	NP40-soluble protein abundance (concentration: 8mM)	NP40-soluble protein abundance (concentration: 10mM)
UniProt P63151|E5RJV1	0.983 ± 0.037	1.02 ± 0.071	0.934 ± 0.068	0.931 ± 0.083	0.955 ± 0.079	0.887 ± 0.071	0.92 ± 0.016	0.8766 ± 0.0055
UniProt Q02447-3	0.995 ± 0.021	1 ± 0.078	1.01 ± 0.033	0.984 ± 0.067	0.983 ± 0.049	1.01 ± 0.084	1.08 ± 0.055	1.05 ± 0.016
UniProt Q86V48|Q86V48-2|Q86V48-3	0.953 ± 0.056	0.967 ± 0.042	1.01 ± 0.051	0.99 ± 0.097	1.03 ± 0.088	1.08 ± 0.081	1.17 ± 0.1	1.2 ± 0.11
UniProt P62995|P62995-3	1.08 ± 0.077	1.36 ± 0.24	1.64 ± 0.54	1.73 ± 0.47	1.61 ± 0.64	1.54 ± 0.58	1.54 ± 0.62	1.41 ± 0.64
HNRNPA0 (UniProt Q13151)	0.975 ± 0.038	1 ± 0.024	1 ± 0.038	0.989 ± 0.05	0.967 ± 0.035	1 ± 0.046	1.01 ± 0.052	0.986 ± 0.058
ASCC3 (UniProt Q8N3C0)	1 ± 0.066	1.09 ± 0.026	1.06 ± 0.032	1.16 ± 0.091	1.32 ± 0.17	1.38 ± 0.22	1.53 ± 0.26	1.73 ± 0.27
UniProt Q7Z7K6|Q7Z7K6-3	1.09 ± 0.035	1.08 ± 0.071	1.16 ± 0.013	1.37 ± 0.071	1.69 ± 0.2	2.01 ± 0.27	2.24 ± 0.32	3.21 ± 0.43
UniProt Q8NCW5	0.907 ± 0.084	0.869 ± 0.041	0.991 ± 0.083	0.986 ± 0.055	0.967 ± 0.085	0.932 ± 0.08	0.895 ± 0.11	0.969 ± 0.1
UniProt P62805	0.891 ± 0.063	0.855 ± 0.058	0.972 ± 0.027	0.963 ± 0.053	1.08 ± 0.048	1.22 ± 0.054	1.2 ± 0.067	1.76 ± 0.14
DDX51 (UniProt Q8N8A6)	1.07 ± 0.15	1.11 ± 0.05	1.2 ± 0.08	1.35 ± 0.09	1.64 ± 0.085	1.86 ± 0.21	2.05 ± 0.24	2.1 ± 0.15
UniProt P63092-2|P63092-3|P63092|P63092-4	0.973 ± 0.013	0.9607 ± 0.0034	0.922 ± 0.025	0.91 ± 0.024	0.882 ± 0.043	0.882 ± 0.038	0.873 ± 0.026	0.847 ± 0.031
Q5VWV2|Q8TEW0|Q8TEW0-11|Q8TEW0-2|Q8TEW0-4|Q8TEW0-5|Q8TEW0-8 (UniProt Q8TEW0)	1.02 ± 0.11	1.02 ± 0.084	1.05 ± 0.098	1.07 ± 0.089	1.17 ± 0.14	1.15 ± 0.14	1.2 ± 0.14	1.19 ± 0.1
UniProt Q13325|Q13325-2	1.06 ± 0.044	1.05 ± 0.061	0.989 ± 0.057	0.978 ± 0.05	0.952 ± 0.086	0.927 ± 0.049	0.906 ± 0.077	0.888 ± 0.13
MDC1 (UniProt Q14676)	1.1 ± 0.024	1.14 ± 0.042	1.23 ± 0.053	1.41 ± 0.11	1.66 ± 0.17	1.77 ± 0.21	1.86 ± 0.29	1.92 ± 0.36
UniProt P55884|P55884-2	1.02 ± 0.042	1.07 ± 0.056	1.03 ± 0.068	1.14 ± 0.18	1.29 ± 0.26	1.46 ± 0.33	1.55 ± 0.34	1.75 ± 0.36
UniProt Q8IZ81|D6RBS5	1.12 ± 0.15	1.15 ± 0.2	0.932 ± 0.066	0.934 ± 0.069	0.944 ± 0.063	0.877 ± 0.048	0.958 ± 0.13	0.802 ± 0.051
SLC44A1 (UniProt Q8WWI5)	0.943 ± 0.066	0.931 ± 0.078	0.926 ± 0.061	0.894 ± 0.093	0.934 ± 0.07	0.879 ± 0.1	0.899 ± 0.1	0.938 ± 0.08
UniProt Q8IXB1|Q8IXB1-2	1.17 ± 0.21	1.06 ± 0.11	1.08 ± 0.1	1.17 ± 0.15	1.1 ± 0.11	1.11 ± 0.16	1.1 ± 0.11	1.06 ± 0.084
UniProt P61981	0.845 ± 0.11	0.811 ± 0.067	1.01 ± 0.14	0.987 ± 0.076	0.942 ± 0.075	0.968 ± 0.12	0.912 ± 0.15	1.05 ± 0.16
UniProt Q8TDZ2|Q8TDZ2-4	1.01 ± 0.056	0.965 ± 0.069	0.946 ± 0.021	0.9475 ± 0.0091	0.9237 ± 0.0088	0.899 ± 0.019	0.921 ± 0.016	0.879 ± 0.058
UniProt Q8IW45|Q8IW45-2	1.01 ± 0.071	0.978 ± 0.074	0.985 ± 0.038	0.945 ± 0.021	0.969 ± 0.013	0.915 ± 0.045	0.954 ± 0.077	0.91 ± 0.035
UniProt Q15843|S4R3E9	1.1 ± 0.29	0.839 ± 0.092	1.25 ± 0.31	0.955 ± 0.21	1.09 ± 0.29	0.994 ± 0.18	1.11 ± 0.4	1.07 ± 0.25
UniProt Q8WXA9-2	1.02 ± 0.067	1.11 ± 0.044	1.14 ± 0.077	1.12 ± 0.082	1.15 ± 0.067	1.11 ± 0.07	1.18 ± 0.035	1.18 ± 0.1
NFXL1 (UniProt Q6ZNB6)	1.04 ± 0.079	1.09 ± 0.1	1.05 ± 0.091	1.11 ± 0.067	1.13 ± 0.12	1.16 ± 0.13	1.12 ± 0.12	1.15 ± 0.11
PPP2R5A (UniProt Q15172)	1.04 ± 0.063	0.993 ± 0.046	0.939 ± 0.011	0.9 ± 0.033	0.877 ± 0.048	0.864 ± 0.04	0.862 ± 0.097	0.848 ± 0.055
UniProt Q2TB10|A0A087WXB4	1.04 ± 0.1	1.15 ± 0.14	1.15 ± 0.12	1.36 ± 0.28	1.68 ± 0.48	1.9 ± 0.44	2.04 ± 0.64	2.54 ± 1.1
Q5STZ8|Q8NE71 (UniProt Q8NE71)	1.03 ± 0.023	1.02 ± 0.019	0.96 ± 0.053	0.987 ± 0.043	0.993 ± 0.06	0.997 ± 0.046	0.994 ± 0.066	0.984 ± 0.092
METTL3 (UniProt Q86U44)	0.967 ± 0.058	1.01 ± 0.061	0.969 ± 0.062	0.948 ± 0.076	0.911 ± 0.06	0.932 ± 0.058	0.92 ± 0.085	0.931 ± 0.063
